Results filed as inconclusive are left out. Entries that show only a call come without a potency. The source made the active and inactive calls. Calls follow the shape of the dose curve; as a rule, active = well fitted inhibition curve with a large enough effect; inconclusive = small, poorly fitted or top-dose-only effect; inactive = flat fitted curve, though single readings scatter.
Assays:
Assay in all cases: qHTS profiling for inhibitors of Plasmodium falciparum proliferation (AID 504749); also: nearly all actives have a fitted effect of over 60% in size
Conditions in all cases: P. falciparum in erythrocytes, SYBR Green DNA, 72 h; series mostly up to 12.8 µM
CP185 = test system: CP185
Procedure, shortened: (§1)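 Fluorescence of SYBR Green-bound parasite DNA, read at 485/535 nm, served as the growth measure. Infected erythrocytes were cultured with compound 72 h; artemisinin (0.29 uM) and DMSO wells defined the normalization range.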

CP192 = test system: CP192
Procedure, shortened: as §1

CP211 = test system: CP211
Procedure, shortened: as §1

CP215 = test system: CP215
Procedure, shortened: as §1

CP247 = test system: CP247
Procedure, shortened: as §1

CP262 = test system: CP262
Procedure, shortened: as §1

CP266 = test system: CP266
Procedure, shortened: as §1

CP268 = test system: CP268
Procedure, shortened: as §1

CP269 = test system: CP269
Procedure, shortened: as §1

CP286 = test system: CP286
Procedure, shortened: as §1

CP291 = test system: CP291
Procedure, shortened: as §1

CP297 = test system: CP297
Procedure, shortened: as §1

CP305 = test system: CP305
Procedure, shortened: as §1

DIV17 = test system: DIV17
Procedure, shortened: as §1

DIV30 = test system: DIV30
Procedure, shortened: as §1

Dd2 = test system: Dd2
Procedure, shortened: as §1

ICS = test system: ICS
Procedure, shortened: as §1

P93_24 = test system: P93_24
Procedure, shortened: as §1

PC15 = test system: PC15
Procedure, shortened: as §1

PC26 = test system: PC26
Procedure, shortened: as §1
Potency is read from the fitted curve at half-maximal effect.

SMILES | Potency (CP185) | Potency (CP192) | Potency (CP211) | Potency (CP215) | Potency (CP247) | Potency (CP262) | Potency (CP266) | Potency (CP268) | Potency (CP269) | Potency (CP286) | Potency (CP291) | Potency (CP297) | Potency (CP305) | Potency (DIV17) | Potency (DIV30) | Potency (Dd2) | Potency (ICS) | Potency (P93_24) | Potency (PC15) | Potency (PC26)
C[C@H](O)Cn1cnc2c1c(=O)n(C)c(=O)n2C | inactive | inactive | inactive | inactive | inactive | inactive | inactive | inactive | inactive | inactive | inactive | inactive | inactive | inactive | inactive | inactive | inactive | inactive | inactive | inactive
C[C@@H](CNC1CCCCC1)OC(=O)c1ccccc1 | inactive | inactive | inactive | – | – | inactive | inactive | – | – | – | – | – | – | 4.55 µM (active) | – | 4.47 µM (active) | 1.78 µM (active) | 3.16 µM (active) | – | 5.73 µM (active)
CCN1CCC[C@@H](OC(=O)C(c2ccccc2)c2ccccc2)C1 | – | inactive | inactive | – | inactive | inactive | inactive | inactive | inactive | inactive | – | inactive | inactive | – | – | – | – | – | – | –
CCOC(=O)Oc1c(OC)cc(C(=O)O[C@H]2C[C@H]3CN4CCc5c([nH]c6cc(OC)ccc56)[C@@H]4C[C@H]3[C@@H](C(=O)OC)[C@@H]2OC)cc1OC | – | – | – | – | – | – | – | – | – | 2.51 µM (active) | – | 7.21 µM (active) | – | 5.73 µM (active) | 7.21 µM (active) | – | 2.82 µM (active) | 3.98 µM (active) | – | 5.73 µM (active)

— PubChem BioAssay (NCATS)
